# Assay results taken from the supplement of paper PMC12636033.
# ± gives the standard deviation of the averaged measurements. The full ranking holds about 33,000 sequences; the median of “E-score (rank enrichment, -0.5 to 0.5)” is about -0.0068, and the highest 2% start at about 0.24. Only a selection was taken, and the highest values are over-represented in it overall.
# System: muMax20 (Max(13-93) K31hArg/K57hArg, M65Nle)
# Test: PBM 8-mer E-score (E-score (rank enrichment, -0.5 to 0.5)); higher = stronger preferential binding
# Description: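 Protein binding microarray (universal PBM chip covering all 10-mers in fixed probe flanks) with chemically synthesized human Max(13-93) bHLH-LZ analogs (not full-length Max) bearing noncanonical residues (hArg, Tha, Aib, Nle at 65) and aromatic Cys staples. Read-out per 8-mer (and its reverse complement): E-score (rank-based enrichment, -0.5 to 0.5) and Z-score of median probe intensity.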
row,Sequence,PBM 8-mer E-score
1,GATAAAAA,0.204 ± 0.016
2,TGCGGCAA,0.0884 ± 0.051
3,AACATGCA,0.206 ± 0.1
4,AAGCGAAC,-0.038 ± 0.12
5,GACTAAGC,-0.239 ± 0.043
6,AACATTGG,-0.0243 ± 0.2
7,CTCTTCGA,0.0225 ± 0.082
8,ACCACGTG,0.477 ± 0.026
9,TATGATAA,0.181 ± 0.063
10,TTAACTAA,0.184 ± 0.11
11,GTACTCCA,-0.0757 ± 0.025
12,GATATAAA,0.139 ± 0.03
13,AATGGTAC,0.0908 ± 0.11
14,CTTTCAAA,0.267 ± 0.044
15,AATTTTCG,0.0133 ± 0.1
16,GGTAATAA,0.0931 ± 0.008
17,ATACCAAG,0.0843 ± 0.073
18,ATAAAAAG,0.328 ± 0.066
19,CTCTAGTA,0.118 ± 0.0018
20,GTTACCTA,0.0231 ± 0.039
21,GACGGATA,-0.139 ± 0.049
22,AACCAGTT,0.0717 ± 0.038

row,Sequence,PBM 8-mer E-score
1,AATAACAG,0.0596 ± 0.12
2,CAGAACTA,-0.169 ± 0.18
3,AGCTCCCC,-0.0268 ± 0.092
4,TGCACCCA,0.0653 ± 0.034
5,AAGGATAT,0.247 ± 0.062
6,CTAGCGAA,-0.129 ± 0.063
7,ATGACGCG,0.0788 ± 0.13
8,ACTTCGGG,0.0794 ± 0.099
9,AGCGCTCC,-0.263 ± 0.015
10,AAAGTGTA,0.12 ± 0.1
11,ACATGTAG,0.255 ± 0.05
12,ATGTGTAA,0.204 ± 0.046
13,CATCCGGA,-0.0933 ± 0.064
14,CACATGGG,0.181 ± 0.052
15,CAGCGGCG,-0.0966 ± 0.073
16,GAAAACCC,0.11 ± 0.0093
17,CGCCTATA,-0.0178 ± 0.0095
18,CATCGAGC,-0.0831 ± 0.0056
19,ATATACGA,0.247 ± 0.017
20,AGGCGGAG,-0.00941 ± 0.016
21,ATTGTAAG,0.16 ± 0.042
22,TACATAAA,0.239 ± 0.025

row,Sequence,PBM 8-mer E-score
1,GGAAAGGA,-0.246 ± 0.099
2,CACCATTA,0.0322 ± 0.16
3,AGTATCTA,0.344 ± 0.011
4,ACCACATA,0.0727 ± 0.0036
5,ACGTGTGG,0.227 ± 0.071
6,AACCTTCC,0.0123 ± 0.0059
7,ATCACGTC,0.182 ± 0.045
8,CATAAATC,0.0804 ± 0.0035
9,AAACAAAA,0.211 ± 0.061
10,AAGCTGAT,0.313 ± 0.042
11,ACCATGTA,0.0719 ± 0.046
12,CCCACGGA,-0.0746 ± 0.039
13,ATATTGAA,0.161 ± 0.022
14,GGGGCGAC,-0.0761 ± 0.044
15,GCATTACA,0.142 ± 0.017
16,ATTAATAG,0.255 ± 0.09
17,TAGATCTA,0.0708 ± 0.14
18,CTAGATTA,0.104 ± 0.021
19,CATATAGG,0.147 ± 0.0067
20,CATGTGGA,0.213 ± 0.054
21,CTGCCTTC,-0.136 ± 0.047
22,ATATTAAC,0.196 ± 0.0065

row,Sequence,PBM 8-mer E-score
1,ATTAAACA,0.132 ± 0.15
2,CACGTGAC,0.459 ± 0.038
3,CATGAATG,0.126 ± 0.15
4,TATTATAA,0.28 ± 0.079
5,AGTAGGAC,0.103 ± 0.047
6,GCATAGTA,0.277 ± 0.041
7,AGACAATA,0.2983 ± 0.00038
8,ACGTGACC,0.302 ± 0.02
9,CGATATTA,0.267 ± 0.038
10,CAAACGTC,0.0182 ± 0.068
11,CCTACACG,0.00955 ± 0.02
12,TATTAGAA,0.268 ± 0.0096
13,CCTCCTAC,-0.0317 ± 0.12
14,ACTGGCTA,-0.11 ± 0.0093
15,GGAAGTAA,0.207 ± 0.022
16,TCCACGCA,0.0588 ± 0.069
17,ACATACAC,0.165 ± 0.057
18,ACATACAG,0.242 ± 0.017
19,AGATATAT,0.176 ± 0.023
20,GTGTTCTA,0.169 ± 0.024
21,ATGTTTGC,0.119 ± 0.034
22,CCTCGTTA,-0.00353 ± 0.0057
